Results from article PMC7819943, “Rice protein-binding microarrays: a tool to detect cis-acting elements near promoter regions in rice”.
In all, about 68,000 sequences were measured (“fluorescence intensity (a.u.)”: median about 9,100, highest 2% from about 16,000 on). This is one part of a sample in which the highest values are shown more often than they occur.

Biological target: OsWRKY34 (Oryza sativa, UniProt Q0JBA9 1-250)
Assay: protein-binding microarray (RPBM); PBS, 2% BSA, 51.3 ng/ul salmon testes DNA, 50 uM zinc acetate, 200 nM TF, 25 C, 1 h; high values mean tight binding
Conditions: protein: recombinant; tags: N-terminal polyhistidine and DsRed monomer fusion (pET32a); label: CyDye5-dUTP incorporated in the synthesized complementary strand; 3' TTTTT single-stranded linker to array surface; dsDNA, one strand shown
Summary of the method: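 Binding signal is reported as fluorescence intensity per feature (arbitrary units) from an Axon 4000B scanner. Incubation used 200 nM of each Ni–NTA-purified, N-terminally polyhistidine- and DsRed-fused transcription factor from E. coli BL21-CodonPlus on a double-stranded custom Agilent array for 1 h at 25 °C, with 50 µM zinc acetate in the buffer, followed by washing.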

Sequence of OsWRKY34 (Q0JBA9 entry or part of it): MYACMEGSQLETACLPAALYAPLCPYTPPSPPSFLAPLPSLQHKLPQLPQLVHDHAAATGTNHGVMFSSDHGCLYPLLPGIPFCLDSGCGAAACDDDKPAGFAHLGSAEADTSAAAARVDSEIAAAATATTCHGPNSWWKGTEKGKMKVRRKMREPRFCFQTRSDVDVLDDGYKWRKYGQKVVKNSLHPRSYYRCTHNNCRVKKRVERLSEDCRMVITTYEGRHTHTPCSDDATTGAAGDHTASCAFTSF

| Sequence | binding signal |
| --- | --- |
| TCTCCCCTTTCTGCTTCTGCTGCTTCTCCCTTTCCCTCTCCGGAGTCACCTAGTGCAG | 8200 fluorescence intensity (a.u.) |
| AGCTTCAACCTCTTGTAACTTTCCTTTGAGTATATCTCTCCGGAGTCACCTAGTGCAG | 10200 fluorescence intensity (a.u.) |
| ACAATCCATTTTATTCCAACAGATATATACACGGGGACAACGGAGTCACCTAGTGCAG | 8410 fluorescence intensity (a.u.) |
| AGGTGGAGGCGCCGGTGTGGGTGGTGGAGCGGGAGGAGGTCGGAGTCACCTAGTGCAG | 8610 fluorescence intensity (a.u.) |
| ACACCATGTTTCCACATTGCATTTCCTTCTGTTTTTTCTTCGGAGTCACCTAGTGCAG | 17600 fluorescence intensity (a.u.) |
| CCTTCTTGTCCTGCTCCCGCGCCGGCTCCGACCGGGTCCTCGGAGTCACCTAGTGCAG | 8600 fluorescence intensity (a.u.) |
| CGCAAGGGAGAATAGGGGTGTTGAGAGGAGGGGCGACAGGCGGAGTCACCTAGTGCAG | 8240 fluorescence intensity (a.u.) |
| CTCTCGTGGTGTGGTGTGGACAAGAAAGGAAGGAAAGATGCGGAGTCACCTAGTGCAG | 8700 fluorescence intensity (a.u.) |
| AGCCTGGAAGCCCATTCAGCGGCGGGGTTGGGGCGGCAGGCGGAGTCACCTAGTGCAG | 10200 fluorescence intensity (a.u.) |
| ACTCACCTCTCTCATCTTTCGTGCACACATTTTTCAATTTCGGAGTCACCTAGTGCAG | 17700 fluorescence intensity (a.u.) |
| CCAGAACGGCCGGTCAACGGCACCGTTGACCGTATGAGGGCGGAGTCACCTAGTGCAG | 52400 fluorescence intensity (a.u.) |
| CACCGGTTCTTCGCCTTCGTCACCGTCGCCGGCGGCGCCACGGAGTCACCTAGTGCAG | 8450 fluorescence intensity (a.u.) |
| TTCCACGGTTTTCTTTTTTCGGTTTTTATCTTTTCTTTTTCGGAGTCACCTAGTGCAG | 13200 fluorescence intensity (a.u.) |
| CGGTTTGGGCTCTTTTGGCTGTTCCATGGCGACGAGGCGCCGGAGTCACCTAGTGCAG | 8320 fluorescence intensity (a.u.) |
| TTTGGGCCGGGTTTTTGGTTTCTTCCTTTTTTTTTCTGGGCGGAGTCACCTAGTGCAG | 12600 fluorescence intensity (a.u.) |
| AATGTTCAAAATTGTGCAATCAAGGTCTTACGGCAGTATACGGAGTCACCTAGTGCAG | 8120 fluorescence intensity (a.u.) |
| GATTTTTCTTTACATGTTCTTTTTCATCGATCTTTTGAGACGGAGTCACCTAGTGCAG | 9460 fluorescence intensity (a.u.) |
| TTCTTGTTTTCGTGGATCATCATCAACCTCAATAGAAACGCGGAGTCACCTAGTGCAG | 8410 fluorescence intensity (a.u.) |
| AAGCGGTACCATGGGCGGGAGGGTATTTCTGTCCTTTTGTCGGAGTCACCTAGTGCAG | 17600 fluorescence intensity (a.u.) |
| TTTTGGTACGTTATTAGTGTGTGTATCAGTTTTTAAGTTCCGGAGTCACCTAGTGCAG | 9430 fluorescence intensity (a.u.) |
| ATGTAGGGGTTCCTGCTGCTGCTGTTCTGCCCATTCAACACGGAGTCACCTAGTGCAG | 8880 fluorescence intensity (a.u.) |
| TGATTTTTGTCCCACGTGGCATTGACGTGGCGCTTATGTGCGGAGTCACCTAGTGCAG | 8850 fluorescence intensity (a.u.) |
| TATAGATAGATACTACCAGGGTTTCCAAACTGTTTTTTTGCGGAGTCACCTAGTGCAG | 23300 fluorescence intensity (a.u.) |

| Sequence | binding signal |
| --- | --- |
| CATCGTTGAACTTTATCGTGCCCTTCACACCATTCCGTCGCGGAGTCACCTAGTGCAG | 8130 fluorescence intensity (a.u.) |
| AGACTTTATTTTTTCCCTGGGCTAAGGACTAGTCCCATATCGGAGTCACCTAGTGCAG | 8980 fluorescence intensity (a.u.) |
| ATCTGTAGTCCGTTGCTCTTCTCTCTCATATTTTATCTCGCGGAGTCACCTAGTGCAG | 11700 fluorescence intensity (a.u.) |
| ATCACATCAACCTGTCATATACACACAACTTTTCAGTCATCGGAGTCACCTAGTGCAG | 8530 fluorescence intensity (a.u.) |
| TTCCTAAATATTTACGACGTTGACTTTTTTAAAAATGTTTCGGAGTCACCTAGTGCAG | 20100 fluorescence intensity (a.u.) |
| GAAATGTTGGTGACGGTGGAGGATTTTGTTGTTTTAGTGTCGGAGTCACCTAGTGCAG | 9790 fluorescence intensity (a.u.) |
| CGTTGGAACGTGCGGGTGTGGGGAAACTGAGGGTGAGGATCGGAGTCACCTAGTGCAG | 8600 fluorescence intensity (a.u.) |
| ATTTGACGCCGTTACTTTTTTTAAAAATGTTTGGCCGTTCCGGAGTCACCTAGTGCAG | 8270 fluorescence intensity (a.u.) |
| TTTGTTTTGAGCCGAACAAATCGGTAGTCAGTGGGCGGGGCGGAGTCACCTAGTGCAG | 11900 fluorescence intensity (a.u.) |
| CGTCTTGTCTTGGCGTATGTTGGCTTGTATGTTGTTCCGTCGGAGTCACCTAGTGCAG | 10500 fluorescence intensity (a.u.) |
| TAATGTATGACGCCGTTGACTTTTTAACTAACGTTTGACCCGGAGTCACCTAGTGCAG | 28700 fluorescence intensity (a.u.) |
| TACCTCCGTTTTCTAATAGATGACGCCGTTGACTTTTTCTCGGAGTCACCTAGTGCAG | 20700 fluorescence intensity (a.u.) |
| TGGCGTGGTCTCGTCTCTTCGTCTTCGGGTGTGCTCACCGCGGAGTCACCTAGTGCAG | 9650 fluorescence intensity (a.u.) |
| GTTCTTCTTCTTCTTCTTCTTTTTTTCGTCCAAGGCCACTCGGAGTCACCTAGTGCAG | 8280 fluorescence intensity (a.u.) |
| ATATCTGTTTTTACGGTTCGAGGACGTTTTTATATCCGATCGGAGTCACCTAGTGCAG | 8940 fluorescence intensity (a.u.) |
| AGGAGGTGGTATTATTTTTTTTTTGGTAGAGAGGGGAGGGCGGAGTCACCTAGTGCAG | 16500 fluorescence intensity (a.u.) |
| TCGGATACGAGTTTGATTCTCATCCTCCTTCATTTATATTCGGAGTCACCTAGTGCAG | 8320 fluorescence intensity (a.u.) |
| TGACGTTTGACCAAAGTTTTCTTCAATTTTTCAGAAATGGCGGAGTCACCTAGTGCAG | 9900 fluorescence intensity (a.u.) |
| ATCAAATGGTCATTCCAACGGTTGTCCTGTGCTTTTGTAACGGAGTCACCTAGTGCAG | 8020 fluorescence intensity (a.u.) |
| CCATTATGGTGTTTCTTAGTTGTTTTTTTTGCCTTTTACTCGGAGTCACCTAGTGCAG | 8470 fluorescence intensity (a.u.) |
| CTCTCCTCTCTTCTCGAGCGCGGCGGCGGTGGTGGGGAGGCGGAGTCACCTAGTGCAG | 14300 fluorescence intensity (a.u.) |
| CTCCATTTAACAGATGACGTCGTTGACTTTTTCTTACATGCGGAGTCACCTAGTGCAG | 26900 fluorescence intensity (a.u.) |
